Assay results from PubChem BioAssay (Tox21).
Values without a mark were called inactive. Results filed as inconclusive are left out. A call without a number means that no potency is given here. The source made the active and inactive calls. Unless noted, the call rests on the fitted dose curve.

What was measured:
[1] = Nuclear factor erythroid 2-related factor 2/antioxidant responsive element (Nrf2/ARE) small molecule agonists: qHTS cell viability counter screen in human keratinocytes (AID 1919968; active means well fitted curve in the direction sought with a large enough effect in the repeat runs; an effect the other way counts as inactive or inconclusive; further: nearly all actives have a fitted effect of over 55% in size)
Outline: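 Measured as CellTiter-Fluor fluorescence, this readout tracks cytotoxicity in the same wells as the ARE-luciferase screen. HaCaT reporter cells (1,500/well) received compounds after a 5 h pre-incubation and were exposed for 23 h.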

[2] = biological target: Gonadotropin-releasing hormone receptor (Homo sapiens) (UniProt P30968); assay: Human gonadotropin-releasing hormone receptor (GnRHR) small molecule agonists, calcium flux assay in GnRHR-HEK293 cells (AID 1920063); further: nearly all actives have a fitted effect of over 35% in size
Outline: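 Fluorescence kinetics (480 nm excitation, 540 nm emission; 3 min, 1 s steps) report calcium mobilisation in human GnRHR-HEK293 cells in agonist mode. Dye incubation: 1 h, 37 C.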

[3] = biological target: KiSS-1 receptor (Homo sapiens) (UniProt Q969F8); assay: Human kisspeptin (KISS1R) small molecule agonists, calcium flux assay in KISS1R-HEK293 cells (AID 1920064; active means well fitted curve in the direction sought with a large enough effect in the repeat runs; an effect the other way counts as inactive or inconclusive)
Outline: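 Measures KISS1R agonism through calcium-sensitive dye fluorescence in stably transfected HEK293 cells, read for 3 min after pin-tool compound delivery; 15-point titrations in triplicate.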

[4] = G protein-coupled receptor (GPCR) small molecule agonists, calcium flux assay: HEK293 wild type cell line counter screen (AID 1920065)
Outline: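 Readout: fluorescence at 480 nm excitation/540 nm emission, sampled at 1 s intervals for 3 min. Cells had been cultured 18 h, then dye-loaded 1 h at 37 C before compound or ATP addition.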

[5] = p53 small molecule agonists, cell-based qHTS assay with human liver microsomes: qHTS cell viability counter screen (AID 1963579); further: nearly all actives have a fitted effect of over 45% in size; further: potency means the concentration at half of the fitted maximal effect
Outline: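 p53RE-bla cells (4,000/well) were pre-incubated 5 h at 37 C, then given compounds in DMSO plus human liver microsomes (0.5 mg/mL final) and NADPH (0.5 mg/mL final) for 16 h at 37 C. Viability was read by CellTiter-Glo luminescence.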

[6] = p53 small molecule agonists, cell-based qHTS assay with rat liver microsomes: qHTS cell viability counter screen (AID 1963580); further: nearly all actives have a fitted effect of over 45% in size
Outline: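 p53RE-bla HCT-116 cells were exposed 16 h at 37 C to compounds with rat liver microsomes (0.5 mg/mL) and NADPH (0.5 mg/mL). Viability was measured in the same wells as ATP content by CellTiter-Glo luminescence.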

[7] = p53 small molecule agonists, cell-based qHTS assay: qHTS cell viability counter screen (AID 1963581); further: nearly all actives have a fitted effect of over 45% in size
Outline: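 In the same plates used for the p53 bla reporter, HCT-116 cells given compounds for 16 h at 37 C received CellTiter-Glo; luminescence was recorded 30 min later at room temperature.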

[8] = biological target: 5-hydroxytryptamine receptor 2A (Homo sapiens) (UniProt P28223); assay: 5-hydroxytryptamine receptor 2A (HTR2A) small molecule agonists, cell-based qHTS assay (AID 1963587); further: nearly all actives have a fitted effect of over 30% in size
Outline: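 CHO cells stably expressing human HTR2A, plated 18 h, loaded with calcium dye 1 h at 37 C. Agonist mode: compounds added and intracellular calcium fluorescence recorded kinetically for 2 min at 1 sec intervals.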

[9] = biological target: Muscarinic acetylcholine receptor M1 (Homo sapiens) (UniProt P11229); assay: Cholinergic receptor muscarinic 1 (CHRM1) small molecule antagonists, cell-based qHTS assay (AID 1963588); further: nearly all actives have a fitted effect of over 40% in size
Outline: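 CHRM1-CHO calcium-flux assay, antagonist mode. Cells were seeded 18 h, dye-loaded 1 h at 37 C and given compound for 5 min at RT, then acetylcholine was added at 50nM. FDSS fluorescence was read 3 min; 15 concentrations, three runs.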

[10] = biological target: Muscarinic acetylcholine receptor M1 (Homo sapiens) (UniProt P11229); assay: Cholinergic receptor muscarinic 1 (CHRM1) small molecule agonists, cell-based qHTS assay (AID 1963589); further: nearly all actives have a fitted effect of over 35% in size
Outline: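 Each compound was tested at 15 concentrations across three independent runs on dye-loaded CHO cells stably expressing human CHRM1, reading intracellular calcium fluorescence kinetically at 1 sec intervals.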

[11] = cAMP Responsive Elements (CRE) small molecule agonists, cell-based qHTS assay (AID 1963590)
Outline: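 Cell line: CRE-bla HEK 293T; medium DMEM/10% dialyzed FBS/0.1 mM NEAA/1 mM pyruvate/25 mM HEPES; 3 h compound exposure; beta-lactamase FRET readout after 2 h substrate loading at RT.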

[12] = cAMP Responsive Elements (CRE) small molecule antagonists, cell-based qHTS assay (AID 1963591; active means well fitted inhibition curve with a large enough effect in the signal ratio in the repeat runs, not every such curve was filed as active; the % refers to the signal ratio)
Outline: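 Inhibition of NKH477-driven (0.25 uM final) CRE-beta-lactamase signal in HEK293T cells, 3 h compound exposure at 37 °C, detected by FRET substrate fluorescence.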

[13] = biological target: Beta-2 adrenergic receptor (Homo sapiens) (UniProt P07550); assay: Adrenergic beta2 receptor (ADRB2) small molecule antagonists, cell-based qHTS assay (AID 1963592); further: series mostly up to about 92 µM; nearly all actives have a fitted effect of over 50% in size
Outline: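 Cells (CHO, stable ADRB2 overexpression) incubated 18-20hr at 37C; compounds added from DMSO; agonist mix (1nM isoproterenol, 100uM IBMX, 25uM Ro-20-1724) added; 0.5hr RT; d2-cAMP and anti-cAMP-cryptate added; 1hr RT; 665/615 nm read.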

[14] = biological target: D(2) dopamine receptor (Homo sapiens) (UniProt P14416); assay: Dopamine D2 receptor (DRD2) small molecule agonists, cell-based qHTS assay (AID 1963594); further: nearly all actives have a fitted effect of over 35% in size; further: potency means the concentration at half of the fitted maximal effect
Outline: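 HEK293 cells stably expressing human DRD2, pre-treated with PDE inhibitor Ro20-1724 (0.1 mM final) and compound 10 min at room temperature, then stimulated with NKH477 (200nM […]) for 30 min. cAMP read by HTRF (665/620 nm).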

[15] = biological target: D(2) dopamine receptor (Homo sapiens) (UniProt P14416); assay: Dopamine D2 receptor (DRD2) small molecule antagonists, cell-based qHTS assay (AID 1963595; active means well fitted inhibition curve with a large enough effect in the signal ratio in the repeat runs, with a control signal flat; the % refers to the signal ratio)
Outline: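 Readout: HTRF cAMP, cAMP-d2 competing with cellular cAMP for anti-cAMP cryptate, read after 1 h. Cells: DRD2-HEK293. Conditions: 0.1 mM Ro20-1724, 12 nM quinpirole, 200 nM NKH477, 30 min RT.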

[16] = biological target: 5-hydroxytryptamine receptor 2A (Homo sapiens) (UniProt P28223); assay: 5-hydroxytryptamine receptor 2A (HTR2A) small molecule antagonists, cell-based qHTS assay (AID 1963586); further: nearly all actives have a fitted effect of over 45% in size
Outline: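 Antagonist-mode intracellular calcium assay: DOI (4 nM) added after 5 min compound pre-incubation at room temperature to dye-loaded HTR2A-CHO cells. Fluorescence followed for 3 min, sampled every second.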

[17] = biological target: Beta-2 adrenergic receptor (Homo sapiens) (UniProt P07550); assay: Adrenergic beta2 receptor (ADRB2) small molecule agonists, cell-based qHTS assay (AID 1963593);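 further: CHO cells stably overexpressing human ADRB2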
Outline: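 CHO cells stably over-expressing ADRB2 were plated overnight at 37C, then dosed with compounds plus a stimulation mix containing 100uM IBMX and 25uM Ro-20-1724 for 0.5hr at room temperature. cAMP was measured by HTRF competition, 1hr.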

Sequence of Beta-2 adrenergic receptor (Homo sapiens) (P07550 whole entry, looked up): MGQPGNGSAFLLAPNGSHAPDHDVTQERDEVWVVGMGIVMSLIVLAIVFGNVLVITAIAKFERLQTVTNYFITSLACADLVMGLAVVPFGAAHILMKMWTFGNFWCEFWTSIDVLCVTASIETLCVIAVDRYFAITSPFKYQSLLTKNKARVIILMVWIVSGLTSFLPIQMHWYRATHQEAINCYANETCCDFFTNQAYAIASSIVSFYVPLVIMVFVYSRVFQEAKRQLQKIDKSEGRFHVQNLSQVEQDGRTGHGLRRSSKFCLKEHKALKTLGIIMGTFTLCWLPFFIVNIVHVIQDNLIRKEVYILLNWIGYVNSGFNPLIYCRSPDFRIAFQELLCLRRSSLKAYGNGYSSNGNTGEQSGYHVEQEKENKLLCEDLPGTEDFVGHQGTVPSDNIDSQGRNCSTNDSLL
Sequence of Muscarinic acetylcholine receptor M1 (Homo sapiens) (P11229 whole entry, looked up): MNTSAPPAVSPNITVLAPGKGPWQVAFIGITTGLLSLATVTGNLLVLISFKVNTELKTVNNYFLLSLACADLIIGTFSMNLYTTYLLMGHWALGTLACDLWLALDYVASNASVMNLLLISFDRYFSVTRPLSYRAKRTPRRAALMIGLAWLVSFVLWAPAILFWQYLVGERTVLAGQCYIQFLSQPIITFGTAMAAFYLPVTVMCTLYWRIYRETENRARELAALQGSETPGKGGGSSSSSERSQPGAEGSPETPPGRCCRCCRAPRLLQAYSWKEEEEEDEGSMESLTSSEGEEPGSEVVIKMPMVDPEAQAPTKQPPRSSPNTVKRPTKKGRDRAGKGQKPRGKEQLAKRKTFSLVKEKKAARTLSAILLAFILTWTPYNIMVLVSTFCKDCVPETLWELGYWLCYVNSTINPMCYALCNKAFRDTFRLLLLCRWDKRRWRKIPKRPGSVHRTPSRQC
Sequence of KiSS-1 receptor (Homo sapiens) (Q969F8 whole entry, looked up): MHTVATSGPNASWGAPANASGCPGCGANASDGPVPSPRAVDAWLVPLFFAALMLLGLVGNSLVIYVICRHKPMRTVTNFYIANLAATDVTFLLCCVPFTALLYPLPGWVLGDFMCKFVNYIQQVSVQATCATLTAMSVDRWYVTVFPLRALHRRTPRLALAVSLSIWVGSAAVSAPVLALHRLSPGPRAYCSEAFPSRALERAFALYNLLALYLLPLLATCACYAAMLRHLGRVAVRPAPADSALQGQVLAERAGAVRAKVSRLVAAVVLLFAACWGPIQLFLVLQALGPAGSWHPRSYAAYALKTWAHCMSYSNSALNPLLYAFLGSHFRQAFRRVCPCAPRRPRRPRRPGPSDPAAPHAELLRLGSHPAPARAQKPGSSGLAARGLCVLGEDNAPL
Sequence of D(2) dopamine receptor (Homo sapiens) (P14416 whole entry, looked up): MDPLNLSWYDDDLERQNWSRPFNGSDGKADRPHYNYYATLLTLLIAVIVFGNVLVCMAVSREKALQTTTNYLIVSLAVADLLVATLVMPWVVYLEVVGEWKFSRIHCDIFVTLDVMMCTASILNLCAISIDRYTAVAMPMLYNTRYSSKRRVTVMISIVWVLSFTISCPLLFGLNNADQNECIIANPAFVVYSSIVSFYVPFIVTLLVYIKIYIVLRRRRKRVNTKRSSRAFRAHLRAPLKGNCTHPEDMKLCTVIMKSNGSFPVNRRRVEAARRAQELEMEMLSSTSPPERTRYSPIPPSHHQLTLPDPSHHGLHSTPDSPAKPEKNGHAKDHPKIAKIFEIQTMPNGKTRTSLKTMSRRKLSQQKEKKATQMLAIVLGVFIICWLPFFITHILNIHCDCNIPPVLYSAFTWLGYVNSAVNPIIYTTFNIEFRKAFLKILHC
Sequence of 5-hydroxytryptamine receptor 2A (Homo sapiens) (P28223 whole entry, looked up): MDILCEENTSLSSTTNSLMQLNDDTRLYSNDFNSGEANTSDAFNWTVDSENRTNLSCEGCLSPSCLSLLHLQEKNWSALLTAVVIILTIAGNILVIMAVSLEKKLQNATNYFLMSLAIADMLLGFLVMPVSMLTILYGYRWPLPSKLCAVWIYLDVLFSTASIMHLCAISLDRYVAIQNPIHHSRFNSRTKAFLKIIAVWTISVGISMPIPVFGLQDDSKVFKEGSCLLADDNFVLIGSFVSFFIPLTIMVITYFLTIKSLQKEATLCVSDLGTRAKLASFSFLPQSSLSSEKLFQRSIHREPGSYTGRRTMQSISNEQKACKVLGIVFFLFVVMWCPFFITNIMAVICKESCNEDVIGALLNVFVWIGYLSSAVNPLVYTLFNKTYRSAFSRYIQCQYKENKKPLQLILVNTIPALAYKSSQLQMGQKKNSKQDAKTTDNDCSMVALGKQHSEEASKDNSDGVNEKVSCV
Sequence of Gonadotropin-releasing hormone receptor (Homo sapiens) (P30968 whole entry, looked up): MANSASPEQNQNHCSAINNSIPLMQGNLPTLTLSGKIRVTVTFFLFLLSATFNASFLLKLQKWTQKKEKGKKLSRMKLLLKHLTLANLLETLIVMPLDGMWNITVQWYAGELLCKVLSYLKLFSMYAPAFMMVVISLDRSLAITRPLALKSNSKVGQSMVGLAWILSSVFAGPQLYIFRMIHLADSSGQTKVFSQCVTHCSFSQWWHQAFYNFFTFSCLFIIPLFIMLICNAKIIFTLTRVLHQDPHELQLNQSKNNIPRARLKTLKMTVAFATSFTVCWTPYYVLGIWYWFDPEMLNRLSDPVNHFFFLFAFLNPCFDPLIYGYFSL

Row | SMILES | Potency [1] | Potency [2] | Potency [3] | Potency [4] | Potency [5] | Potency [6] | Potency [7] | Potency [8] | Potency [9] | Potency [10] | Potency [11] | Potency [12] | Potency [13] | Potency [14] | Potency [15] | Potency [16] | Potency [17]
1 | Cc1ccc(S(=O)(=O)NC(=O)NC2CCCCC2)cc1 | inactive | inactive | inactive | inactive | inactive | inactive | inactive | inactive | inactive | inactive | inactive | inactive | inactive | inactive | inactive |  | 
2 | O=c1[nH]c(=O)n([C@H]2C[C@H](O)[C@@H](CO)O2)cc1C(F)(F)F | inactive | inactive | inactive | inactive | inactive | inactive | inactive | inactive | inactive | inactive |  | inactive | inactive | inactive | inactive | inactive | inactive
3 | CCCCCCOC(=O)CCCCCCCC(=O)OCCCCCC | inactive | inactive | inactive | inactive | inactive |  | inactive | inactive | inactive | inactive | inactive | inactive | inactive | inactive | inactive |  | inactive
4 | COc1cc(C(C)(C)C)c(O)c(C(C)(C)C)c1 | inactive | inactive | inactive | inactive | inactive |  | inactive | inactive |  | inactive |  |  | inactive | inactive |  |  | inactive
5 | OCCCCCCCCCCCCBr | inactive | inactive | inactive | inactive | inactive | inactive |  | inactive | inactive | inactive |  | inactive |  | inactive | inactive | inactive | 
6 | CCCCCC/C=C/C=O | inactive | inactive | inactive | inactive | inactive | inactive |  | inactive | inactive | inactive |  |  | inactive | inactive | inactive | inactive | inactive
7 | C=C(C)C(=O)OCCO | inactive | inactive | inactive | inactive | inactive | inactive |  | inactive | inactive | inactive | inactive | inactive | inactive | inactive | inactive | inactive | 
8 | CCCC[N+](C)(CCCC)CCCC | inactive | inactive | inactive | inactive | inactive | inactive | inactive | inactive |  | inactive | inactive |  | inactive | inactive | inactive | inactive | inactive
9 | COc1cc2nc(N(C)CCCNC(=O)C3CCCO3)nc(N)c2cc1OC (configuration not stated) | inactive | inactive | inactive | inactive | inactive | inactive | inactive | inactive | inactive |  | inactive | inactive | inactive | inactive | inactive |  | 
10 | O=C(O)c1ccc(S(=O)(=O)O)cc1C(=O)O | inactive | inactive | inactive | inactive | inactive | inactive | inactive | inactive | inactive | inactive | inactive |  | inactive | inactive | inactive |  | inactive
11 | CC(C)O | inactive | inactive | inactive | inactive | inactive |  | inactive | inactive | inactive | inactive |  | inactive | inactive | inactive | inactive | inactive | 
12 | CSc1ccc(C=O)cc1 | inactive | inactive | inactive | inactive | inactive | inactive |  | inactive | inactive | inactive | inactive | inactive | inactive | inactive | inactive |  | 
13 | CC(N=C(NC#N)Nc1ccncc1)C(C)(C)C (configuration not stated) | inactive | inactive | inactive | inactive | inactive | inactive | inactive | inactive | inactive | inactive | inactive | inactive | inactive | inactive | inactive | inactive | 
14 | Cn1c(=O)c2c(ncn2CCO)n(C)c1=O | inactive | inactive | inactive | inactive | inactive | inactive |  | inactive | inactive | inactive | inactive | inactive | inactive | inactive | inactive | inactive | 
15 | CC(C)C[C@H]1C(=O)N2CCC[C@H]2[C@]2(O)O[C@](NC(=O)[C@@H]3C=C4c5cccc6[nH]c(Br)c(c56)C[C@H]4N(C)C3)(C(C)C)C(=O)N12 | inactive | inactive | inactive | inactive | inactive | inactive | inactive |  |  |  | inactive | inactive |  | 0.0923 µM (active) | inactive |  | 
16 | CCCCCCCC#N | inactive | inactive | inactive | inactive | 32.4 µM (active) |  | inactive | inactive | inactive |  |  | inactive | inactive | inactive | inactive | inactive | inactive
